Data on seven compounds can be found in PubChem BioAssay (Tox21).

Values without a mark were called inactive. Results filed as inconclusive are left out. Activity calls are given as the source filed them. Unless noted, calls follow the shape of the dose curve; as a rule, active = well fitted curve in the direction sought with a large enough effect in the repeat runs; inconclusive = weak or mixed curves; inactive = no such curve, though single readings can be large; an effect the other way counts as inactive or inconclusive.

A short description of test [1]: qHTS assay to identify small molecule agonists of H2AX (AID 1224845; active = well fitted activation curve with a large enough effect in the signal ratio in the repeat runs, not every such curve was filed as active; the % refers to the signal ratio). The gist of the method: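 Phospho-H2AX Ser139 measured by HTRF (ex 320 nm; em 665 and 620 nm) after 24 hr antibody incubation. Compounds, 15 concentrations, 0.76% DMSO, were applied to CHO-K1 cells for 3hr at 37C before lysis.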
A general note: Quantitative high-throughput screening tests each substance at several concentrations.

Test [2] is described as follows: qHTS assay to identify small molecule agonists of H2AX - cell viability counter screen (AID 1224847; calls by dose curve; also: nearly all actives have a fitted effect of over 30% in size; also: potency is read from the fitted curve at half-maximal effect). The gist of the method: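 CHO-K1 wt, 1000 cells/well, o/n 37C; cpds 15 conc, 3 h 37C, 0.76% DMSO; CellTiter-Glo, 30 min RT, luminescence.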
The nature of test [3]: qHTS assay to identify small molecule agonists of the estrogen related receptor (ERR) signaling pathway from Tox21 library (AID 1224849; calls by dose curve; also: nearly all actives have a fitted effect of over 15% in size). The note with it: ERR reporter cell line, ONE-Glo luciferase, 18 h; at 92.4 µM (top of the series) unless noted. In short, it runs like this:
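Luminescent agonist read-out (One-Glo, 30-minute room-temperature incubation) following 18-hour compound treatment at 37 C of the ERR cell line, which had been plated 6 hours before dosing.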

Test [4] in a line: qHTS RealTime-Glo MT Cell Viability Assay in HEK293 cells - 32 hour (AID 1224868). Also: nearly all actives have a fitted effect of over 50% in size. Also: potency is read from the fitted curve at half-maximal effect. In short, it runs like this:
(§1)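 HEK293 cells seeded with NanoLuc/prosubstrate reagent, rested 5 h at 37 C, then dosed and kept at 37 C up to 40 h. Nonlytic real-time luminescence from viable cells read at 0, 8, 16, 24, 32 and 40 h.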

Test [5] can be described thus: A CellTox Green Cytotoxicity Assay to monitor cytotoxicity in HEK293 cells - 0 hour (AID 1224869). Also: nearly all actives have a fitted effect of over 50% in size. In short, it runs like this:
(§2)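 Fluorescence from a DNA-binding dye excluded by viable cells was measured repeatedly in the same HEK293 wells (600 cells/well) during continuous compound exposure at 37 C. Each assay gives one read point: 0, 8, 16, 24, 32 or 40 h.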

Test [6] in a line: qHTS RealTime-Glo MT Cell Viability Assay in HepG2 cells - 40 hour (AID 1224870). Also: nearly all actives have a fitted effect of over 50% in size. Also: potency is read from the fitted curve at half-maximal effect. In short, it runs like this:
(§3)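 Real-time viability: cells seeded at 600 per well together with NanoLuc and cell-permeant prosubstrate, compounds added after 5 h incubation. Luminescence tracked at 0, 8, 16, 24, 32 and 40 h of exposure.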

A short description of test [7]: A CellTox Green Cytotoxicity Assay to monitor cytotoxicity in HEK293 cells - 40 hour (AID 1224871). Also: nearly all actives have a fitted effect of over 45% in size. Also: potency is read from the fitted curve at half-maximal effect. The gist of the method: as §2
Test [8] can be described thus: qHTS RealTime-Glo MT Cell Viability Assay in HEK293 cells - 16 hour (AID 1224872). Also: nearly all actives have a fitted effect of over 50% in size. Also: potency is read from the fitted curve at half-maximal effect. In short, it runs like this: as §1
Test [9] can be described thus: qHTS RealTime-Glo MT Cell Viability Assay in HEK293 cells - 40 hour (AID 1224874). Also: nearly all actives have a fitted effect of over 50% in size. Also: potency is read from the fitted curve at half-maximal effect. The note with it: RealTime-Glo luminescence; max response: stronger effect = lower value. The gist of the method:
(§4)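 Luminescence, which tracks viable cell number through reduction of the prosubstrate to a NanoLuc substrate, was read over continuous 37 C culture. Cells (600/well) were premixed with reagent and rested 5 h before 23 nL of compound in DMSO was pinned.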

Test [10] is described as follows: A CellTox Green Cytotoxicity Assay to monitor cytotoxicity in HEK293 cells - 24 hour (AID 1224875). Also: nearly all actives have a fitted effect of over 45% in size. The gist of the method:
as §2

Test [11] in a line: A CellTox Green Cytotoxicity Assay to monitor cytotoxicity in HepG2 cells - 16 hour (AID 1224876). Also: nearly all actives have a fitted effect of over 45% in size. Also: potency is read from the fitted curve at half-maximal effect. The gist of the method: (§5)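 Real-time cytotoxicity: fluorescence of a cell-impermeant cyanine dye binding DNA of dead HepG2 cells, measured repeatedly (0–40 h) during compound exposure at 37 C. Cells seeded 600/well with reagent, dosed after 5 h.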
Test [12] is described as follows: qHTS assay to identify small molecule antagonists of the estrogen related receptor (ERR) signaling pathway from Tox21 library (AID 1224848). Also: nearly all actives have a fitted effect of over 50% in size. Also: potency is read from the fitted curve at half-maximal effect. The gist of the method:
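ERR cell line, 2,000 cells/well. 6 h settle, then compound (DMSO) added; 18 h at 37 C; ONE-Glo luminescence after 30 min RT.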

A short description of test [13]: qHTS RealTime-Glo MT Cell Viability Assay in HepG2 cells - 24 hour (AID 1224867). Also: nearly all actives have a fitted effect of over 50% in size. The gist of the method:
(§6)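 HepG2 cells (600/well) were dispensed with RealTime-Glo reagents, incubated 5 h at 37 °C, then treated with compounds in DMSO for up to 40 h. Nonlytic NanoLuc luminescence reflecting viable cells was read at each stated time point.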

A short description of test [14]: qHTS RealTime-Glo MT Cell Viability Assay in HepG2 cells - 8 hour (AID 1224873). Also: nearly all actives have a fitted effect of over 55% in size. In short, it runs like this: as §3
The nature of test [15]: qHTS RealTime-Glo MT Cell Viability Assay in HepG2 cells - 32 hour (AID 1224877). Also: nearly all actives have a fitted effect of over 55% in size. Also: potency is read from the fitted curve at half-maximal effect. The gist of the method:
as §6

The nature of test [16]: A CellTox Green Cytotoxicity Assay to monitor cytotoxicity in HepG2 cells - 24 hour (AID 1224878). Also: nearly all actives have a fitted effect of over 45% in size. Also: potency is read from the fitted curve at half-maximal effect. The gist of the method: as §5
Test [17] can be described thus: A CellTox Green Cytotoxicity Assay to monitor cytotoxicity in HepG2 cells - 40 hour (AID 1224879). Also: nearly all actives have a fitted effect of over 40% in size. Also: potency is read from the fitted curve at half-maximal effect. The gist of the method:
as §5

Test [18] in a line: qHTS RealTime-Glo MT Cell Viability Assay in HEK293 cells - 0 hour (AID 1224880). Also: nearly all actives have a fitted effect of over 45% in size. Also: potency is read from the fitted curve at half-maximal effect. In short, it runs like this:
as §4

Test [19] is described as follows: qHTS assay to identify small molecule agonists of the hypoxia (HIF-1) signaling pathway (AID 1224846; active = well fitted activation curve with a large enough effect in the signal ratio in the repeat runs, not every such curve was filed as active; the % refers to the signal ratio). The gist of the method:
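Compounds added to ME-180 cells carrying hypoxia-response-element beta-lactamase reporter (0.5% dialyzed FBS, 5 h preplating), 17 h at 37C; agonist activity detected by CCF4-AM B/G FRET read-out.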
% is scaled to controls: 0 for no effect and ±100 for the full control effect.

Turning to `O=[N+]([O-])c1cc(C2CCCCC2)c(O)c([N+](=O)[O-])c1`, the Potency result in test [1], in test [5], in [7], in test [10] and in test [11] was “inactive” each time. For the same compound, the Potency is 11.3 µM (active) in test [2]; 12.3 µM (active) in test [4]; 48.9 µM (active) in test [6]; 27.5 µM (active) in test [8]; 12.3 µM (active) in test [9]. Also, the activity change, positive = activation in test [3] was -69.4%.

Consider `CCOC(=O)/C=C/C(=O)OCC`, for which the Potency result in test [1], in [2], in [12], in [13], in [4] and in test [5] was “inactive” in each case. For the same compound, the Potency entry in test [6], in test [8], in test [14], in [10], in [15] and in test [16] was “inactive” throughout. Further, the Potency result in test [17] and in [18] was “inactive” each time. For the same compound, the activity change, positive = activation in test [3] is 6.14%. Also, the max response in test [9] was 11.5%.

With `CC(C)C[C@H](NC(=O)[C@H](CCc1ccccc1)NC(=O)CN1CCOCC1)C(=O)N[C@@H](Cc1ccccc1)C(=O)N[C@@H](CC(C)C)C(=O)[C@@]1(C)CO1`, the Potency result in test [1], in test [2], in [5], in test [14], in test [10] and in [18] was “inactive” each time. Also, the compound was called inactive in [19]. Further, the Potency is 0.0596 µM (active) in test [12]; 0.0379 µM (active) in [4]; 0.0239 µM (active) in [6]; 0.0756 µM (active) in [7]; 0.0268 µM (active) in test [9]; 10.7 µM (active) in test [11]. Besides, the Potency is 0.0268 µM (active) in [15], 0.268 µM (active) in test [16] and 0.0169 µM (active) in test [17]. Further, the activity change, positive = activation in test [3] is -67.1% [at 42.5 µM].

As for `CN(C)CCC=C1c2ccccc2C=Cc2ccccc21`, the Potency entry in [1], in [2], in test [12], in [13], in test [5] and in [8] was “inactive” throughout. Moreover, the Potency result in test [14], in test [10] and in [15] was “inactive” throughout. Besides, the activity change, positive = activation in [3] was -12.5% [at 42.5 µM]. For the same compound, the Potency in [16] and in [17] was 23.9 µM (active) in each case.

Take `CC(C)(C)CC(=O)OCC(=O)[C@@]1(O)CC[C@H]2[C@@H]3CCC4=CC(=O)C=C[C@]4(C)[C@H]3[C@@H](O)C[C@@]21C`: the Potency entry in test [1], in test [13], in test [5], in test [6], in test [7] and in test [14] was “inactive” throughout. Further, the Potency result in test [11], in test [16] and in test [17] was “inactive” each time. In addition, in test [19], the outcome was inactive. Further, the Potency in [2] is 55.2 µM (active); in test [12] it was 26.6 µM (active); in [4], 19 µM (active); in [9], 19 µM (active); in test [18], 7.56 µM (active). Further, in [3], the activity change, positive = activation is -49.3% [at 42.5 µM].

Take `C=C1C[C@@]23CC[C@H]4[C@@](C)(CCC[C@@]4(C)C(=O)O[C@@H]4O[C@H](CO)[C@@H](O)[C@H](O)[C@H]4O)[C@@H]2CC[C@]1(O[C@@H]1O[C@H](CO)[C@@H](O)[C@H](O[C@@H]2O[C@H](CO)[C@@H](O)[C@H](O)[C@H]2O)[C@H]1O[C@@H]1O[C@H](CO)[C@@H](O)[C@H](O)[C@H]1O)C3`: the Potency result in test [1], in test [2], in test [12], in [13], in test [5] and in test [6] was “inactive” throughout. The Potency result in [7], in test [8], in test [14], in [10], in test [11] and in [15] was “inactive” each time. Besides, the Potency entry in [16], in test [17] and in test [18] was “inactive” throughout. Also, the result in [19] was inactive. Besides, the activity change, positive = activation in [3] is 1.6%. Moreover, in [9], the max response was 3.82%.

As to `C=CC(=O)[O-].C=CC(=O)[O-].[Zn+2]`, the Potency entry in test [1], in test [2], in test [13], in test [5], in test [6] and in test [7] was “inactive” each time. In addition, the Potency entry in test [8], in [14], in test [10], in test [11], in test [15] and in test [16] was “inactive” each time. Besides, the Potency result in [17] and in test [18] was “inactive” each time. For the same compound, in test [9], the max response was 0.547%.
